Bioassay records: PubChem BioAssay, NMMLSC
Shown are actives, neighbours in structure and some others; about 1.2% of the full set was active somewhere.
RGS16-Gao = RGS16-Galphao interaction regulator (human). 220,000 compounds, 0.38% hits. binding response (% of control), % at 10 µM. bead-based flow cytometry RGS16-Galphao binding, fluorescence; actives lie on both sides. AID 1441. O15492+P09471;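 also: Galphao activated by GDP with aluminum fluoride before binding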
Target sequence (O15492 whole entry, looked up): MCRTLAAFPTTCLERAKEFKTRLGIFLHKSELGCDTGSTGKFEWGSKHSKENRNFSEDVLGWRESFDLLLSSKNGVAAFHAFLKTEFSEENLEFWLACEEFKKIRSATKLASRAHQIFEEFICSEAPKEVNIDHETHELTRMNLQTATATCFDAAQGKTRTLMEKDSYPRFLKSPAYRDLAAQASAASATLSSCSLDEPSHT
Target sequence (P09471 whole entry, looked up): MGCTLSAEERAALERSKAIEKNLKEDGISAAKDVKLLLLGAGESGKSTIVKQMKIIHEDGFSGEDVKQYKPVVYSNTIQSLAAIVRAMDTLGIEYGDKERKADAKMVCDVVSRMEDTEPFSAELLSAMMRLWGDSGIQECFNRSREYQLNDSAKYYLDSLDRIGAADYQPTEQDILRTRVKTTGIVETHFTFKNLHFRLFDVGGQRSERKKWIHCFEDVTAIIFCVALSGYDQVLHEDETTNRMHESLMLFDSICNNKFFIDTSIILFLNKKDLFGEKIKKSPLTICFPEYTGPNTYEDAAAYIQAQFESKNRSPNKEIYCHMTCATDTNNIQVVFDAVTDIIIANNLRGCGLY
GSH fluor = compound fluoresces at 488/530 nm on GSH beads; GSH beads flow cytometry, compound fluorescence 488/530 nm; stronger effect = higher value; fluorescence (KMESF) at 10 µM; 190,000 compounds, 0.25% hits; in the data active = fluorescence above about 89;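 also: glutathione beads carrying GST-tagged Bcl family fusion proteins plus one bare bead set; values are compound well signal with DMSO vehicle wells as background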
RGS7-Gao = modulates binding of RGS7 to human Galphao; binding response (% of control), % at 10 µM; Multiplexed bead flow cytometry; actives lie on both sides; 220,000 compounds, 0.35% hits; AID 1439; P09471; in the data active = binding response below about 49% or above about 150%; inconclusive = no clear call, values can overlap the other calls; inactive = in between;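 also: fluorescent Galphao held in activated GDP-AlF4 state binding bead-coupled RGS7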
Target sequence (P09471 whole entry, looked up): as above
RGS4-Gao reg = human RGS4-Galphao interaction regulation | binding response (% of control), % at 10 µM | 220,000 compounds, 0.33% hits | Multiplexed bead flow cytometry, RGS4-Galphao binding; actives lie on both sides | P09471; in the data active = binding response below about 49% or above about 150%; inactive = in between;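 also: fluorescent Galphao activated with aluminum fluoride binding bead-coupled RGS4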
Avidin fluor = avidin bead compound fluorescence profile. 220,000 compounds, 0.38% hits. fluorescence (KMESF) at 10 µM. Avidin beads, compound fluorescence 488/530 nm, flow cytometry; stronger effect = higher value; in the data active = fluorescence above about 47
RGS8-Gao reg = modulates binding of RGS8 to human Galphao | 220,000 compounds, 0.34% hits | response (percent of control binding), % at 10 µM | multiplexed bead flow cytometry; actives lie on both sides; in the data active = response below about 60% or above about 140%; inactive = in between;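 also: Galphao activated as the GDP aluminium fluoride complex binding bead-coupled RGS8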
RGS4-Gao HTS = modulates binding between human RGS4 and Galphao; RGS4–Galpha-o binding response, % at 10 µM; shares compounds with RGS16-Gao; AID 1504; 1,600 compounds, 99% hits; multiplexed bead flow cytometry, RGS–Galpha-o binding;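 also: fluorescently labeled Galpha-o bound to GDP with aluminium fluoride binding biotinylated RGS beads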
Biotin-avidin = interferes with biotinylated probe binding to avidin beads; AID 1783; shares compounds with RGS16-Gao; inhibition, % at 10 µM; 1,700 tested, under 10 active; streptavidin beads, fluorescein-biotin binding, flow cytometry;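 active = inhibition above 50%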;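 also: median green fluorescence of gated singlet beads compared with DMSO control wells; 0% = DMSO wells and 100% = complete loss of bead fluorescence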
RGS8-Gao single = RGS8-Galphao interaction regulation, single point confirmation. shares compounds with RGS16-Gao. bead-based flow cytometry RGS8-Galphao binding, fluorescence; actives lie on both sides. binding response (% of control), % at 10 µM. 1,700 compounds, 3% hits. AID 1836; in the data active = binding response below about 72% or above about 130%; inactive = in between;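 also: Galphao activated as GDP AlF4 complex before binding bead RGS8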
RGS7-Gao confirm = RGS7-Galphao interaction regulation, single point confirmation; shares compounds with RGS16-Gao; bead-based flow cytometry RGS7-Galphao binding; actives lie on both sides; response (percent of control binding), % at 10 µM; 1,700 compounds, 7.8% hits; AID 1837; in the data active = response below about 75% or above about 130%; inactive = in between;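 also: fluorescent Galphao activated with GDP and aluminum fluoride binding bead-coupled RGS7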
RGS16-Gao single = RGS16-Galphao interaction regulation, single point confirmation | shares compounds with RGS16-Gao | bead-based flow cytometry, RGS16-Galphao binding; actives lie on both sides | response (% of control binding), % at 10 µM | 1,700 compounds, 4% hits | AID 1838; in the data active = response below about 74% or above about 130%; inactive = in between;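 also: Galphao activated as the GDP aluminium fluoride complex binding bead-coupled RGS16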
RGS4-Gao single = RGS4-Galphao interaction regulation, single point confirmation | shares compounds with RGS16-Gao | RGS4-Galphao binding, multiplexed bead flow cytometry; actives lie on both sides | binding response (% of control), % at 10 µM | 1,700 compounds, 4% hits | AID 1840; in the data active = binding response below about 74% or above about 130%; inactive = in between
RGS19-Gao conf = RGS19-Galphao interaction regulation, single point confirmation | shares compounds with RGS16-Gao | bead-based flow cytometry RGS19-Galphao binding; actives lie on both sides | response (percent of control binding), % at 10 µM | 1,700 compounds, 5% hits | AID 1841; in the data active = response below about 50% or above about 160%; inactive = in between;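 also: 100% = no compound control and 0% = blank background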
An asterisk follows results filed as active; i = inactive; ? = inconclusive; nt = not tested or not shown; [ ] = another dose, or the depositor's remark. Unless noted, no rule for the calls is given here.

SMILES	RGS16-Gao	GSH fluor	RGS7-Gao	RGS4-Gao reg	Avidin fluor	RGS8-Gao reg	RGS4-Gao HTS	Biotin-avidin	RGS8-Gao single	RGS7-Gao confirm	RGS16-Gao single	RGS4-Gao single	RGS19-Gao conf
COc1cc(C(=O)NCC(c2cccs2)N(C)C)cc(Cl)c1OC(C)C (stereo not drawn)	211*[activator]	15	120	116	8	122	116*	2	103	109	105	106	112
COC(=O)CCCCC1SCC(NC(=O)c2ccccc2)C1=O (stereo not drawn)	103	21	94	91	7	98	nt	nt	nt	nt	nt	nt	nt
O=C(Cc1csc(NC(=O)c2ccc(F)cc2)n1)NO	100	15	102	101	9	100	nt	nt	nt	nt	nt	nt	nt
COc1ccc(C(CC(=O)Nc2ccccc2OC)n2cccc2)cc1 (stereo not drawn)	15*	4	88	93	8	75	93*	-2	102	102	103	103	102
COc1ccccc1-n1c(SCC(N)=O)nnc1-c1ccc(S(=O)(=O)N2CCCCC2)cc1	97	29	98	97	4	100	nt	nt	nt	nt	nt	nt	nt
C=CCn1c(O)c(N=NC(=O)OCC)c2ccccc21	107	10	101	100	5	102	nt	nt	nt	nt	nt	nt	nt
CC(C)Cc1nnc(NC(=O)CSc2ccccn2)s1	nt	39	nt	nt	nt	nt	nt	0	102	97	102	99	105
CCOC(=O)/C(C#N)=N/Nc1c(C)n(C)n(-c2ccccc2)c1=O	101	11	103	102	9	103	nt	nt	nt	nt	nt	nt	nt
Cc1ccc(C2C3=C(CC(C)(C)CC3=O)Nc3onc(C)c32)cc1 (stereo not drawn)	141	35	136	147	nt	nt	nt	-1	102	104	100	103	100
C[N+](C)(CC#Cc1ccccc1)CC(=O)c1ccc(Cl)cc1	23*	9	115	114	2	84	114*	1	98	99	98	101	98
CCOc1cc2c3c(c1)C1(Nc4ccccc4S1)C(=O)N3C(C)(C)CC2C (stereo not drawn)	101	10	95	99	9	102	nt	nt	nt	nt	nt	nt	nt
CC(C)CNC(=O)c1ccccc1SCC(=O)NC12CC3CC(CC(C3)C1)C2	23*	15	79	78	2	68	78*	0	98	109	105	104	137
CC(=O)Nc1ccc(NC(=O)c2ccco2)cc1	-100*	15	85	83	8	69	83*	-1	102	97	102	101	94
COc1cc(OC)c(NC(=O)c2ccc3c(SCC(=O)O)c4c(nc3c2)CCCC4)cc1Cl	101	13	98	103	10	100	nt	nt	nt	nt	nt	nt	nt
CC1CCc2c(sc(NC(=O)COC(=O)c3ccccc3NCc3ccco3)c2C#N)C1 (stereo not drawn)	-59	16	-2.0*	-5.5*	-4	4.6*	nt	-2	103	109	105	105	107
O=S(=O)(c1ccccc1)N1CCN(c2nnc(-c3ccccc3)c3ccccc23)CC1	100	nt	?	102	7	103	nt	nt	nt	nt	nt	nt	nt
CC(=O)c1ccc(NC(=O)Cn2c3ccccc3c3nc(=O)cc(C)n32)cc1	104	nt	?	102	5	101	nt	nt	nt	nt	nt	nt	nt
CN(C)S(=O)(=O)c1cccc(NC(=S)NN=C(Cc2ccccc2)Cc2ccccc2)c1	101	13	51	91	6	54*	91*	1	101	104	102	107	98
COc1cc(NC(=O)SC2=NCCS2)cc(OC)c1	47	nt	?	41*	3	60	nt	-3	100	100	102	99	105
CC(=O)Nc1ccccc1C(F)(F)F	30	nt	?	22*	2	48*	nt	1	106	113	105	108	96
Cc1cc(C)c2c(N)c(C(=O)NC3CCCC3)sc2n1	131	21	147	113	3	142*[activator]	113*	0	97	73*	87	87	70
CC(=O)Nc1ccccc1NS(=O)(=O)c1ccccc1[N+](=O)[O-]	123	10	401*[activator]	158*[activator]	204*	100	nt	3	104	102	100	103	106
O=C1CN(C(=O)c2ccc(Cl)c(S(=O)(=O)N3CCc4ccccc43)c2)c2ccccc2N1	101	nt	?	99	7	99	nt	nt	nt	nt	nt	nt	nt
O=C1NC(=O)/C(=C/c2cccc(O)c2)N1	nt	nt	nt	nt	nt	nt	nt	-1	98	95	98	98	95
Cc1ccc(NCCC#N)cc1C	108	4	103	101	15	101	nt	nt	nt	nt	nt	nt	nt
CCn1c(CNc2cccc(C(F)(F)F)c2)n[nH]c1=S	110	12	104	102	13	104	nt	nt	nt	nt	nt	nt	nt
Cc1cc(C)c(C(=O)OCCNC(=O)c2cccnc2)cc1C	117	37	184*[activator]	122	215*	97	122*	-1	104	102	101	104	97
CCOC(=O)N1CCN(CC(=O)Nc2c(C(=O)OC)[nH]c3ccccc23)CC1	103	18	175*[activator]	124	106*	98	124*	0	106	99	110	107	100
O=c1c2ccccc2nnn1CSc1ccccc1	107	12	101	105	21	106	nt	nt	nt	nt	nt	nt	nt
O=C(Cn1nnc(-c2ccc(Cl)cc2)n1)NCc1ccco1	91	12	95	93	6	96	nt	nt	nt	nt	nt	nt	nt
